ZTA DNA inh – blocks Epstein-Barr virus ZTA, an EBNA-1 counter-screen. P03206. ZTA-DNA binding, fluorescence polarization. inhibition, % at 11 µM. 0.15% of 320,000 active; in the data active means inhibition above about 33%
Target sequence (P03206 whole entry, looked up): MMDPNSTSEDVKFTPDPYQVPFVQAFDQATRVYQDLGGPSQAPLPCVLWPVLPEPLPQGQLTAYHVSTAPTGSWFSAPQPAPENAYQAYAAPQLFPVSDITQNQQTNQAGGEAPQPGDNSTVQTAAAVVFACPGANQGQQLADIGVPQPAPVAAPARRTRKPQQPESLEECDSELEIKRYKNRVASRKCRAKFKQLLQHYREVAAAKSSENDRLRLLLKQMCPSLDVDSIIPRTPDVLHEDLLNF
EBNA-1 inh – EBNA-1 DNA-binding inhibitors, primary screen, biochemical, fluorescence polarization; inhibition, % at 14.8 µM; 0.34% of 300,000 active; AID 1950, 2009; in the data active means inhibition above about 28%
NLRP3 yeast inh – NALP3 inflammasome inhibitors in reconstituted yeast, primary screen, luminescence, uHTS; Yeast reconstituted NLRP3/ASC/caspase-1, beta-gal luminescence, 24 h; inhibition, % at 10 µM; 0.39% of 330,000 active; AID 2825, 2010;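 active means inhibition of 50% or more; inactive means inhibition below 50%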;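 further: plate controls were induced DMSO wells for no effect and uninduced yeast grown without galactose for full effect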
NALP1 yeast inh – NALP1 inflammasome inhibitors in reconstituted yeast, colorimetric, S. cerevisiae, triplicate retest; S. cerevisiae NALP1/ASC/caspase-1 growth, X-gal OD620, 72 h; inhibition, % at 10 µM; 0.61% of 280,000 active; in the data active means inhibition mostly above about 24%, no sharp cut-off; inactive means mostly below about 32%
dFosB act – activators of delta FosB homodimer, primary screen, biochemical, fluorescence polarization, TAMRA-CDK5 oligo, single point; 0.99% of 340,000 active; Protein FosB (Mus musculus), P13346; purified delta FosB; percent of positive-control signal above neutral wells; activation, % at 25 µM;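 active means mean activation above about 17%, with every replicate also reaching it, limit read from the data, passing the limit was not always enough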
Target sequence (P13346 whole entry, looked up): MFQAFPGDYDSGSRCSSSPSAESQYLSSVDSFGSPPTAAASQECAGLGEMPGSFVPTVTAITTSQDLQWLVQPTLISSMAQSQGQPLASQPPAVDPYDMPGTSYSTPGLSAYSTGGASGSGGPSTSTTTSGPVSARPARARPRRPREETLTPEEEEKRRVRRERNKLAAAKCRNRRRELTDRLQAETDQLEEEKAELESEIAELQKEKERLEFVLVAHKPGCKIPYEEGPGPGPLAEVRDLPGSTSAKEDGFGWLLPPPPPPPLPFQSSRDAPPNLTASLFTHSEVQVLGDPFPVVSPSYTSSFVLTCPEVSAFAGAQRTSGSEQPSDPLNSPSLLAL
PolyA inh – polyadenylation inhibitors in yeast reporter cells, primary screen, luminescence, S. cerevisiae | S. cerevisiae SKY197-pL101 polyadenylation reporter, beta-gal luminescence; efflux-impaired pdr1/pdr3 knockout yeast; score 100 = 6 SD above DMSO | activity score, % at 12 µM | 0.02% of 300,000 active | AID 1875, 2009;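 active means lowest replicate activity score at least 50, where 100 means six control SD above control mean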;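 further: yeast exposed to compound for 9 h at 30 °C; higher score means more reporter readthrough which indicates perturbed polyadenylation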
* = called active by the depositor; ? = inconclusive; . = not tested or not shown. Compounds with a hit are over-represented: about 2.2% of the library has one in this group of screens.

SMILES | ZTA DNA inh | EBNA-1 inh | NLRP3 yeast inh | NALP1 yeast inh | dFosB act | PolyA inh
Cc1ccc(/C=N/n2c(-c3cccc(Cl)c3)n[nH]c2=S)o1 | 0.8 | 10.1 | 0.1 | -10.5 | . | -24.5
COc1ccc(C=O)cc1Cn1c(=O)n(CCC(=O)NCc2ccco2)c(=O)c2sccc21 | -5.2 | -1.9 | -5.8 | 7.5 | 93.8* | ?
Cc1cc(N/N=C/c2ccc(F)cc2)nc(-n2nc(C)cc2C)n1 | 6.0 | 2.3 | 23.7 | -0.2 | . | -14.0
Cc1cc(C)c(O)c(-c2cc(C(=O)Nc3ccc(S(=O)(=O)N4CCOCC4)cc3)[nH]n2)c1 | -9.9 | 1.1 | 9.7 | 5.1 | 23.1* | 1.0
Cc1cn2c(N)c(/C=C3\C=Nc4ccccc43)c(=O)nc2s1 | 6.9 | 1.4 | 25.1 | 7.4 | 18.8* | -21.8
O=C(CN1C(=O)c2ccccc2C1=O)OCC(=O)c1ccccc1 | -6.6 | -8.7 | 1.9 | . | -1.5 | -12.0
Cc1ccccc1NCCC(=O)Nc1ccc(Cl)cc1 | 7.0 | -8.0 | 23.5 | 12.0 | 1.3 | 18.9
CCCCCCC(=O)O | . | . | 2.6 | . | 4.4 | .
O/N=C/c1ccc(OCc2ccccc2)c(Br)c1 | 12.9 | 4.4 | . | 16.0 | -9.1 | -39.6
COc1cccc(/C=C2/Sc3ccc(C(=O)NCCN4CCCC4)cc3NC2=O)c1 | -5.7 | 2.2 | 19.3 | 0.5 | 36.1* | 5.4
COc1ccc(CNC(=O)COc2ccc(S(=O)(=O)N3CCOCC3)cc2C)cc1 | -8.3 | 6.2 | 14.0 | -3.0 | -3.1 | 15.6
Oc1ccc(Br)cc1/C=N/Nc1ncc(-c2ccccc2)cn1 | -1.8 | 13.8 | 22.9 | 7.9 | 30.1* | -17.1
COc1ccc(Cn2cc3c(-c4ccc(F)cc4)nnc-3c3cc(OC)c(OC)cc32)cc1 | 10.8 | 8.3 | 3.5 | 22.6 | 34.3* | .
Cn1c(C(=O)N2CCCC(C(=O)NCCN3CCOCC3)C2)cc2sccc21 (centres undefined) | -17.9 | -16.1 | 14.6 | 30.2* | 0.2 | -2.2
Brc1ccc(C2Nc3cccc4cccc(c34)N2)s1 | 16.0 | 1.0 | . | 35.5 | 23.1* | .
O=S(=O)(Nc1ccc2c(c1)OCCO2)c1cccc2nsnc12 | 11.5 | 1.7 | 16.8 | 31.2* | -3.1 | 9.0
CC(C)Cn1c(N)c(C(=O)COC(=O)c2cc(S(=O)(=O)N3CCOCC3)ccc2Br)c(=O)n(C)c1=O | . | . | 11.3 | . | -1.0 | .
N#CC(C#N)=c1ccc2c(c1)NC1(CCCCC1)N=2 | 40.2* | 37.6* | 35.1 | -6.6 | -5.4 | -5.7
Cc1ccc(C(C[N+](=O)[O-])c2c(C)[nH]n(-c3ccccc3)c2=O)cc1 (centres undefined) | 9.2 | 3.0 | 36.7 | 105.0* | 2.9 | -90.7
Cc1ccc(-c2cc(=O)c3ccccc3[nH]2)cc1 | -10.9 | 10.1 | 7.0 | 17.7 | -7.3 | -12.1
N#Cc1ccc(-c2ccc(OCC(=O)Nc3cccnc3)cc2)cc1 | . | . | 12.1 | -0.8 | -18.0 | -8.4
CCOc1cc(/C=N/NC(=O)CN2CCOCC2)ccc1OCc1ccccc1 | 9.8 | 6.2 | 14.1 | 8.8 | 3.8 | -11.5
OCCOc1ccc(CN2CCN(CCCc3ccccc3)C(CCO)C2)cc1 (centres undefined) | . | . | 6.6 | 21.6 | -8.8 | 9.7
O=C1C=C(c2ccc(OC(F)(F)F)cc2)C[C@@H](c2ccc(Cl)cc2)C1 | 7.1 | . | 8.9 | . | -3.5 | .
Cc1cc(C(=O)CSc2nc3ccccc3n2CCC#N)c(C)n1Cc1cccs1 | 16.5 | 34.1* | 7.6 | 20.6 | -7.0 | -16.2
SMILES | ZTA DNA inh | EBNA-1 inh | NLRP3 yeast inh | NALP1 yeast inh | dFosB act | PolyA inh
CCOc1ccccc1NC(=O)/C=C/c1ccccc1[N+](=O)[O-] | -10.4 | -10.9 | 23.5 | 28.6 | -11.7 | -9.4
O=C(Cc1ccccc1)Nc1ccc2oc(=O)ccc2c1 | -23.6 | -10.8 | 10.5 | 35.9* | -19.1 | 4.2
O=C(NC(=S)Nc1ccccc1Br)C1CC1 | -12.8 | 1.8 | 16.6 | 3.5 | -1.7 | -16.6
Oc1ccc(C[C@H]2CNC(=S)N2CC2CCCN2C[C@H](Cc2ccc(O)cc2)N2C[C@H](Cc3ccccc3)N(CC3CCCCC3)C2=S)cc1 (some centres undefined) | . | . | . | . | 49.2* | .
O=C(Cc1ccccc1)N/N=C/c1cc(Br)cc(Br)c1O | -0.4 | -11.8 | 9.3 | -2.9 | 38.9* | -8.8
O=C1CC(N2CCCCCC2)C(=O)N1c1ccc(F)cc1 (centres undefined) | 4.0 | -5.2 | -6.5 | 36.9* | -0.4 | 1.7
CCCc1nnc(NC(=O)CN2C(=O)c3ccccc3C2=O)s1 | 8.2 | 9.2 | 10.1 | 43.6* | 2.3 | 4.8
CCc1ccc(OCC(O)CN2CCC(CN3C(=O)c4cccc5cccc(c45)C3=O)CC2)cc1 (centres undefined) | 2.9 | 0.2 | 16.9 | 40.9 | 2.9 | -3.3
COc1ccc(S(=O)(=O)N2CCOCC2)cc1NC(=O)COc1ccc2c(C)cc(=O)oc2c1 | . | . | 9.6 | . | 11.1 | .
CCN(CC)c1ccc(Nc2nc(N3CCOCC3)c3ccccc3n2)cc1 | -14.7 | -12.5 | 9.2 | 17.4 | -1.5 | -15.5
CCOc1ccc(C(=O)N[C@H](C(=O)Nc2cccc(S(=O)(=O)N3CCCCC3)c2)C(C)C)cc1 | -12.8 | 41.9* | 4.8 | 15.1 | -1.6 | 0.6
COc1ccc(C(=O)NCCC2=CCCCC2)cc1[N+](=O)[O-] | 12.7 | 1.4 | 1.9 | 35.0* | 0.8 | 5.1
CCS(=O)(=O)Nc1ccc2c(c1)N(C(C)=O)c1ccccc1CC2 | -2.0 | -2.9 | 13.1 | 28.4* | -4.9 | -1.4
COc1ccccc1NC1=C(N2CCCCC2)C(=O)c2ccccc2C1=O | 11.7 | -1.8 | 41.0 | 79.5* | -3.1 | 1.2
COc1cc(Nc2c3ccccc3nc3ccccc23)cc(OC)c1OC | 21.1 | 8.9 | -12.1 | 17.0 | 43.9* | -0.1
COc1ccc(S(=O)(=O)N2CCCC(C(=O)NC3CCCCC3)C2)cc1 (centres undefined) | 3.5 | 5.8 | 10.1 | 33.6* | -2.6 | 15.4
O=C(CCNC(=O)c1ccccc1Cl)Nc1ccc(Br)c(C(F)(F)F)c1 | 0.0 | 1.9 | -2.9 | 30.1 | 0.7 | 5.0
CSc1cccc(NC(=S)N(CCCN2CCCC2)Cc2cccn2Cc2ccc(Cl)cc2)c1 | -20.6 | -25.9 | 16.9 | 19.4 | 26.7* | -2.3
O=C(O)CSc1nnc(-c2ccc(Cl)cc2Cl)n1Cc1ccccc1 | -2.4 | 14.2 | 5.1 | 9.9 | 2.7 | -11.3
CCC(C)c1ccccc1NC(=O)CN1CCN(C/C=C/c2ccccc2)CC1 (centres undefined) | -12.3 | 2.4 | 15.5 | 53.2* | 2.5 | 8.0
Clc1ccc(-c2cnc(Oc3ccccc3)nc2)cc1 | 2.5 | -4.8 | -8.6 | 38.6* | 2.4 | 7.6
N=C1C(c2nc3ccccc3c(=O)[nH]2)=C(O)CN1c1ccccc1 | . | . | . | 37.8* | . | .
CCOc1ccc2nc(C)cc(Nc3ccc(N4CCOCC4)cc3)c2c1 | -5.9 | -1.8 | 5.8 | 11.4 | . | -23.5
CN(C)c1ccc(C=c2c3cc(O)ccc3n3c2cc(-c2ccccc2)[n+]3C)cc1 | . | . | . | . | 81.6* | .
c1ccc2c(c1)nc(N1CCCCC1)c1ccccc12 | 2.5 | 4.3 | 12.9 | 39.3* | -9.0 | -32.3
